These results are taken from the supplement of paper PMC4206461.

The test concerns Pseudomonas aeruginosa PA14 dppA1-A5 penta mutant + pBBR5.DppA1 (PA14_58350). The experiment in a line: respiration area under curve with compound as sole nitrogen source, 24 h (OmniLog AUC (arbitrary units)); higher = more respiration / better utilisation as nitrogen source, active = 2000 or more. The protocol:
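Biolog Phenotype MicroArray plates PM6-PM8: each di/tripeptide is the sole nitrogen source. Tetrazolium reduction was read in the OmniLog for 24 h at 37°C and summarised as area under the respiration curve (arbitrary units). Values below 2000 count as no respiration. Strain is the SBP penta mutant complemented with DppA1 on a plasmid under its native promoter. Lys/His/Cys peptides are excluded.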
For the molecule `CC(C)C[C@H](NC(=O)CN)C(=O)O` (plate: PM6), the “respiration area under curve” value is 969 (inactive). As for `NCC(=O)N[C@H](CC(=O)O)C(=O)O` (plate: PM8), the figure is 0 (inactive). Take `CC[C@H](C)[C@H](N)C(=O)N[C@@H](CO)C(=O)O` (plate: PM6): the “respiration area under curve” value was 3970 (active).

As for `CC(C)C[C@H](NC(=O)[C@@H]1CCCN1)C(=O)O` (plate: PM7), the “respiration area under curve” value was 5560 (active).

`CSCC[C@H](NC(=O)[C@H](C)N)C(=O)O` (plate: PM8): the “respiration area under curve” value is 6710 (active). Under `N[C@@H](Cc1c[nH]c2ccccc12)C(=O)N[C@@H](CC(=O)O)C(=O)O` (plate: PM7) stands 502 (inactive).

As for `C[C@@H](O)[C@H](N)C(=O)N[C@@H](CCC(=O)O)C(=O)O` (plate: PM7), the “respiration area under curve” value was 5630 (active).

Turning to `N[C@@H](Cc1c[nH]c2ccccc12)C(=O)N[C@@H](Cc1c[nH]c2ccccc12)C(=O)O` (plate: PM7), the “respiration area under curve” value was 477 (inactive). In the case of `NC(=O)CC[C@H](N)C(=O)NCC(=O)O` (plate: PM6), the “respiration area under curve” value is 5240 (active). Under `O=C(O)[C@@H]1CCCN1C(=O)[C@@H]1CCCN1` (plate: PM7) stands 8180 (active); under `CC(C)C[C@H](NC(=O)[C@@H](N)CCCN=C(N)N)C(=O)O` (plate: PM6), 7900 (active); under `CC(C)[C@H](NC(=O)[C@@H](N)CCC(=O)O)C(=O)O` (plate: PM6), 2600 (active).

For the molecule `N[C@@H](Cc1ccccc1)C(=O)N1CCC[C@H]1C(=O)O` (plate: PM7), the “respiration area under curve” value was 3980 (active). On to `CC(C)[C@H](N)C(=O)N[C@@H](Cc1ccc(O)cc1)C(=O)O` (plate: PM7), for which the “respiration area under curve” value was 7120 (active). Under `C[C@H](N)C(=O)N[C@@H](CCC(=O)O)C(=O)O` (plate: PM6) stands 6760 (active); under `CC(C)C[C@H](N)C(=O)N[C@@H](CC(N)=O)C(=O)O` (plate: PM8), 11100 (active); under `CSCC[C@H](NC(=O)[C@@H](N)Cc1ccccc1)C(=O)O` (plate: PM8), 805 (inactive). As for `CC[C@H](C)[C@H](NC(=O)[C@@H](N)Cc1ccc(O)cc1)C(=O)O` (plate: PM8), the “respiration area under curve” value is 6990 (active).

Take `CC(C)[C@H](NC(=O)[C@@H](N)CC(N)=O)C(=O)O` (plate: PM6): the “respiration area under curve” value is 5500 (active). As for `CSCCC(N)C(=O)NC(CCCN=C(N)N)C(=O)O` (stereo not given) (plate: PM7), the figure is 13200 (active); as for `CC[C@H](C)[C@H](N)C(=O)N[C@@H](Cc1ccccc1)C(=O)O` (plate: PM6), 1500 (inactive).

Regarding `N[C@@H](Cc1c[nH]c2ccccc12)C(=O)N[C@@H](CCC(=O)O)C(=O)O` (plate: PM7), the “respiration area under curve” value was 1070 (inactive).

Consider `CC(C)[C@H](NC(=O)[C@@H](N)CO)C(=O)O` (plate: PM7), for which the “respiration area under curve” value is 6730 (active). Under `O=C(O)[C@H](Cc1ccc(O)cc1)NC(=O)[C@@H]1CCCN1` (plate: PM7) stands 11800 (active).

In the case of `C[C@@H](NC(=O)CN)C(=O)O` (plate: PM8), the “respiration area under curve” value is 3490 (active). As for `C[C@H](N)C(=O)N[C@@H](Cc1c[nH]c2ccccc12)C(=O)O` (plate: PM6), the figure is 3700 (active). For the molecule `CC(C)C[C@H](N)C(=O)NCC(=O)NCC(=O)O` (plate: PM8), the “respiration area under curve” value was 8090 (active). Under `C[C@H](O)[C@@H](NC(=O)CN)C(=O)O` (plate: PM8) stands 0 (inactive); under `NCC(=O)NCC(=O)NCC(=O)O` (plate: PM8), 940 (inactive).

As to `NCC(=O)N[C@H](CO)C(=O)O` (plate: PM8), the “respiration area under curve” value is 408 (inactive).

Take `CC(C)C[C@H](N)C(=O)NCC(=O)O` (plate: PM6): the “respiration area under curve” value was 5940 (active). As for `CC(C)[C@H](NC(=O)[C@@H](N)Cc1ccccc1)C(=O)O` (plate: PM8), the figure is 5720 (active); as for `CC(C)C(N)C(=O)NC(CO)C(=O)O` (stereo not given) (plate: PM8), 6900 (active); as for `CC[C@H](C)[C@H](NC(=O)CN)C(=O)O` (plate: PM8), 4580 (active). Regarding `CC(C)[C@H](NC(=O)[C@@H](N)Cc1ccc(O)cc1)C(=O)O` (plate: PM8), the “respiration area under curve” value was 6630 (active).

In the case of `CSCC[C@H](N)C(=O)N[C@@H](CC(=O)O)C(=O)O` (plate: PM7), the “respiration area under curve” value is 4440 (active). As for `NC(CO)C(=O)NC(CCC(=O)O)C(=O)O` (stereo not given) (plate: PM8), the figure is 3950 (active). Under `NC(N)=NCCC[C@H](N)C(=O)N[C@@H](CCC(=O)O)C(=O)O` (plate: PM6) stands 8440 (active); under `NC(=O)C[C@H](NC(=O)[C@@H]1CCCN1)C(=O)O` (plate: PM8), 11600 (active); under `CC(C)[C@H](NC(=O)[C@@H](N)CC(=O)O)C(=O)O` (plate: PM6), 1900 (inactive).
